For 16 compounds, z-score results are on record in PubChem BioAssay.

Activity calls are given as the source filed them.

The nature of test [1]: A549 cell viability effects, profiling panel, calcein-AM fluorescence, 48 h, basal (AID 1162). Conditions: higher = more signal.
The nature of test [2]: adipocyte viability effects, profiling panel, cell-based, 3T3-L1 adipocytes, calcein-AM fluorescence, 48 h, basal (AID 1163). Conditions: 3T3-L1 adipocytes viability, higher = more signal.
Test [3] is described as follows: HepG2 cell viability effects, profiling panel, calcein-AM fluorescence, 48 h, basal (AID 1164). Conditions: higher = more signal.
Test [4] can be described thus: MM1S cell viability effects, profiling panel, calcein-AM fluorescence, 48 h, basal (AID 1165).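 Further: viability of MM1S multiple myeloma cells under basal unstimulated conditions.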 Conditions: higher = more signal.
The nature of test [5]: basal RPMI8226 viability, no added stimulus, profiling panel, cell-based, calcein-AM fluorescence, 48 h, PK04 Diversity Set (AID 1166).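 Further: cells grown under basal conditions without added stimulus.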 Conditions: RPMI8226 myeloma viability, higher = more signal.
Test [6] in a line: basal HepG2 mitochondrial membrane potential changes, profiling panel, cell-based, JC-1 fluorescence, 24 h, 100 nL compound (AID 1167). Conditions: higher = more signal.
The nature of test [7]: basal 3T3-L1 adipocyte mitochondrial potential changes, profiling panel, cell-based, JC-1 fluorescence, 3T3-L1 adipocytes, 24 h, 100 nL compound (AID 1168). Conditions: JC-1 mitochondrial fluorescence, higher = more signal, called active from +8 up or from −8 down.
Test [8] in a line: basal RPMI8226 mitochondrial membrane potential changes, profiling panel, cell-based, JC-1 fluorescence, 24 h, 100 nL compound (AID 1169). Conditions: RPMI8226 myeloma, JC-1 mitochondrial potential fluorescence, higher = more signal.
Test [9] can be described thus: basal MM1S mitochondrial membrane potential changes, profiling panel, cell-based, JC-1 fluorescence, 24 h, 100 nL compound (AID 1170). Conditions: higher = more signal.
Test [10] is described as follows: A549 lung cancer cell viability effects, profiling panel, resazurin fluorescence, 24 h, PK04 Diversity Set (AID 1171). Conditions: higher = more signal, called active from +8 up or from −8 down.
Further: test concentration not given here.

With `CC(=O)Nc1cc(Br)ccc1C(=O)NCc1ccccc1`, the z-score in [1] is -0.196; in [2], 0.814; in test [3], -0.0731; in test [4], -0.0267; in test [5] it was 0.0237; in test [6] it was -0.56. For the same compound, the z-score was -0.907 (inactive) in test [7], 0.782 in test [8], 1.25 in test [9] and 0.14 (inactive) in test [10].
With `COCCOC(=O)N1C(=O)[C@@]2(c3ccccc31)[C@H](C(=O)N1CCCCCCC1)[C@H]1C(=O)O[C@H](c3ccccc3)[C@H](c3ccccc3)N1[C@@H]2c1ccc(OCCO)cc1`, the z-score in test [1] is -0.134; in test [2], -0.202; in test [3], -0.265; in test [4], -0.88; in test [5] it was -1.07; in test [6], -0.639. Also, the z-score is -1.75 (inactive) in test [7], -0.714 in test [8], -1.15 in test [9] and 0.526 (inactive) in test [10].
In the case of `CCCC1(C(=O)OC)C=C2C(=C(c3ccccc3)C(=O)C2C)CN1` (stereo not given), the z-score in [1] is -1; in [2], -0.446; in test [3], -0.5; in [4] it was 0.136; in test [5], -1.14; in test [6], 0.0027. Besides, the z-score in test [7] was -1.23 (inactive); in test [8], -0.198; in test [9], -0.949; in [10] it was -0.42 (inactive).
For `COc1ccc(CCNC(=O)[C@@]2(c3ccc([N+](=O)[O-])cc3)CC(=O)N(CC34CC5CC(CC(C5)C3)C4)[C@@H]2c2ccc(CO)cc2I)cc1`, the z-score in test [1] was -0.68; in [2] it was 0.475; in [3], -1.36; in test [4], -2.44; in test [5], -3.68; in test [6], 2. Further, the z-score in test [7] is 0.1 (inactive); in [8], -0.973; in test [9] it was -0.571; in test [10], -2.16 (inactive).
For the compound `CCCCCCc1nc(-c2ccc(-c3ccc(Cl)c(Cl)c3)o2)c(C)c2c1[Si](C(C)C)(C(C)C)OC2`, the z-score is -2.55 in test [1]; 0.438 in test [2]; -1.55 in test [3]; -3.25 in test [4]; -4.25 in test [5]; -3.26 in test [6]. Further, the z-score in [7] was 0.113 (inactive); in [8], -0.977; in test [9], -1.68; in test [10], -0.312 (inactive).
As to `C[N+](C)(C)CCCCCCNC(=O)[C@H]1C[C@H]2C(=O)N[C@@H](Cc3ccccc3)C(=O)N2[C@H]1c1cccc(OCCO)c1`, the z-score in [1] is -0.344; in [2], -1.04; in [3], -0.695; in [4] it was 0.245; in [5], 0.517; in test [6] it was -1.25. In addition, the z-score is -0.371 (inactive) in test [7], -0.186 in test [8], -0.545 in test [9] and 0.568 (inactive) in [10].
As to `C=CCNC(=O)[C@@H]1[C@H]2C(=O)O[C@H](c3ccccc3)[C@H](c3ccccc3)N2[C@H](c2ccc(OCCO)cc2)[C@@]12C(=O)N(C(=O)OCCOC)c1ccc(C#CCNC(N)=O)cc12`, the z-score is -0.0901 in test [1]; 0.488 in test [2]; 0.219 in test [3]; 0.911 in test [4]; -1.6 in [5]; -0.734 in [6]. The z-score in [7] is 0.648 (inactive); in test [8] it was -0.888; in test [9], 0.679; in test [10], -0.271 (inactive).
For the compound `COC(=O)c1c2oc(c1C(=O)OC)C(=O)N[C@@H](C(C)C)Cn1cc(nn1)C1(CCCCC1)NC(=O)N[C@H](CO)CC2`, the z-score in test [1] is 1.31; in test [2], -0.32; in test [3], 0.0744; in [4], -0.11; in [5], 0.823; in [6] it was 1.62. Further, the z-score in [7] is 0.024 (inactive); in [8], -0.159; in test [9], 0.3; in test [10] it was 1.15 (inactive).
For the compound `COc1ccc([Si](C)(C)[C@@H]2[C@@H](CC(=O)N3CCC[C@H]3CO)O[C@]3(C(=O)N(Cc4cccc(I)c4)c4ccccc43)[C@H]2C)cc1`, the z-score is -1.08 in test [1]; 1.24 in test [2]; -2.59 in test [3]; -2.92 in test [4]; -4.52 in test [5]; -0.646 in test [6]. The z-score in test [7] was -0.0158 (inactive); in test [8] it was -1.08; in [9], -1.48; in test [10], -3.17 (inactive).
For the compound `C=C(/C(=C/C[C@H](OC(=O)c1ccncc1)c1ccc(OCCO)cc1)c1cc(C(=O)OC)ccc1OC)C(C)C`, the z-score was 0.0699 in test [1]; 1.62 in test [2]; -0.274 in [3]; -0.158 in [4]; -1.9 in [5]; 0.751 in test [6]. The z-score in test [7] was 0.111 (inactive); in [8], -0.143; in [9], 0.503; in test [10], 0.827 (inactive).
`COc1ccc(-c2cc3c(c(Cc4ccccc4)n2)[Si](C(C)C)(C(C)C)OC3)cn1`: the z-score in [1] is -0.103; in [2] it was -0.19; in [3] it was 0.147; in test [4], -0.494; in test [5] it was -1.37; in test [6] it was -0.914. In addition, the z-score in test [7] was -1.19 (inactive); in test [8] it was -0.346; in test [9] it was 0.488; in [10], 2.17 (inactive).
Turning to `COC(=O)[C@@]1(CCC(=O)OC(C)(C)C)N=C(c2ccc(OCCCO)cc2)O[C@H]1c1ccccc1`, the z-score in test [1] is -1.68; in test [2], 0.673; in [3] it was -0.968; in [4], -2.83; in test [5], -2.83; in [6] it was -2.01. The z-score in [7] was -0.306 (inactive); in [8] it was -1.1; in test [9] it was 0.558; in test [10], -1.8 (inactive).
Take `O=C1[C@@]23C=C(Br)[C@H](C[C@@H]2COC3)[C@]12CO2`: the z-score in [1] is -0.186; in [2] it was -0.959; in test [3], -1.1; in test [4], -3.17; in test [5], -2.02; in test [6] it was -2.21. The z-score was -1.42 (inactive) in [7], -1.3 in test [8], -2.19 in test [9] and -0.453 (inactive) in test [10].
`COCCOC(=O)N1C(=O)[C@@]2(c3cc(C#CC4=CCCCC4)ccc31)[C@H](c1ccc(OCCO)cc1)N1[C@H](c3ccccc3)[C@H](c3ccccc3)OC(=O)[C@H]1[C@@H]2C(=O)N1CCc2cc(OC)c(OC)cc2C1`: the z-score is 1.31 in [1]; 0.453 in [2]; 1.96 in test [3]; 0.505 in test [4]; -0.0521 in test [5]; 0.578 in [6]. The z-score was 2.21 (inactive) in test [7], -0.521 in test [8], -0.935 in test [9] and -1.12 (inactive) in [10].
In the case of `CC(C)CN1C(=O)[C@@]2(c3ccc([N+](=O)[O-])cc3)CC(=O)N(C3CCCCC3)[C@@H]2c2ccc(CO)cc21`, the z-score in [1] is -0.651; in test [2] it was 0.16; in test [3], -0.403; in [4], 0.246; in [5] it was 0.0529; in test [6], 0.0665. Besides, the z-score in test [7] is -0.339 (inactive); in [8], 0.603; in test [9], -0.214; in [10], -0.881 (inactive).
With `CC=CC(O)C1C=CC2C(=O)N(C)C(=O)C2N1N(c1ccccc1)c1ccccc1` (stereo not given), the z-score in test [1] is -0.716; in test [2], -1.7; in [3] it was -0.967; in [4], 0.13; in test [5], 0.0318; in test [6], -0.0443. Moreover, the z-score in test [7] is -0.149 (inactive); in test [8] it was -0.372; in test [9], -0.106; in test [10], -0.522 (inactive).
